Activity calls are given as the source filed them. The calls were made as follows: active = hit-call score of the fitted dose curve at least 0.9, where 1 is the maximum; inactive = score below 0.9.
The compounds below were run on Monokine induced gamma interferon (MIG), CXCL9 (gene 4283) (assay: BSK_3C_MIG: BioMAP Diversity Plus: 3C Assay for Monokine induced gamma interferon (MIG) Biomarker Activity (AID 2283021;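 as to AC50: MIG protein level measured by immunoassay in the treated endothelial cultures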)). Settings: primary human endothelial cells (HUVEC); actives raise or lower the signal.
How it was run: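 ELISA measurement of MIG in human umbilical vein endothelial cells 24 h after treatment. Cytotoxicity tracked by SRB staining in parallel cultures; gain or loss of signal fitted relative to DMSO.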

| Compound | outcome | AC50 |
| --- | --- | --- |
| COCCOc1cc2cc(C(=O)NC3CCN(C(C)C)CC3)n(CC(=O)Nc3ccc(Cl)cn3)c2cn1 | inactive | – |
| CCc1cc(SCc2sc(-c3ccc(C(F)(F)F)cc3)nc2CN2CCN(c3ccc(OC)cc3)CC2)ccc1OCC(=O)O | – | 16.9 µM (active) |
| CCCCCCCCO | inactive | – |
| CC(C)CCCCCCOC(=O)c1ccc(C(=O)OCCCCCCC(C)C)c(C(=O)OCCCCCCC(C)C)c1 | inactive | – |
| Nc1nc2ncc(CNc3ccc(C(=O)N[C@@H](CCC(=O)O)C(=O)O)cc3)nc2c(=O)[nH]1 | inactive | – |
| Cn1c(=O)cc(Oc2ccc(F)cc2F)c2cnc(NCC(C)(C)O)nc21 | inactive | – |
| CC(=O)OCCC(C)C | inactive | – |
| COC(=O)CC(=O)OC | inactive | – |
| Cc1c(-c2cccnc2)c2ccccc2n1CCCCC(=O)O | inactive | – |
| Nc1cccc(N)c1 | inactive | – |
| CC[C@H](C)C(=O)O[C@H]1C[C@@H](C)C=C2C=C[C@H](C)[C@H](CC[C@@H]3C[C@@H](O)CC(=O)O3)[C@H]21 | inactive | – |
| COC(=O)c1ccccc1O | inactive | – |
| CC[C@H]1OC(=O)[C@H](C)[C@@H](O[C@H]2C[C@@](C)(OC)[C@@H](O)[C@H](C)O2)[C@H](C)[C@@H](O[C@@H]2O[C@H](C)C[C@H](N(C)C)[C@H]2O)[C@](C)(O)C[C@@H](C)C(=O)[C@H](C)[C@@H](O)[C@]1(C)O | inactive | – |

Source: PubChem BioAssay (EPA / NIEHS)
